# Laboratory results as given in PubChem BioAssay AID1578 (Sanford-Burnham Center for Chemical Genomics, 2009).
# The campaign covered roughly 290,000 compounds. About 3,000 (1%) were called active. Cut-off read from the data, not from the text of the source: active = inhibition mostly above about 36% (no sharp cut-off); inactive = mostly below about 34%. The list comes from a sample in which actives are over-represented; it also holds similar structures and randomly drawn compounds.
# Experiment: NOD1 signaling inhibitors, primary screen, cell-based, luminescence, uHTS (AID 1578);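 note: HEK-293T reporter cells stimulated with the NOD1 agonist gamma-tri-DAP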
# Conditions: NOD1-driven NF-kB luciferase reporter cells, at 4 µM, stronger effect = higher value
row,SMILES,inhibition
1,COc1ccc(NC(=O)c2ccc3c(c2)NC(=O)CS3)cc1S(=O)(=O)Nc1ccc(Br)cc1,4% (inactive)
2,O=C(OCC(=O)C12CC3CC(CC(C3)C1)C2)c1cnccn1,-23.7% (inactive)
3,CCC1CCCCN1S(=O)(=O)c1ccc(NC(=O)c2cccs2)cc1 (stereo not given),-29.4% (inactive)
4,Cc1ccc(S(=O)(=O)NCCC(=O)O)cc1,-3.1% (inactive)
5,COc1ccc(NC(=O)C(=O)NCCN2CCN(C(=O)c3ccc(C)cc3)CC2)cc1,-23% (inactive)
6,CC1(C)Cc2ccccc2-c2nc3n(c(=O)c21)CCS3,-12.8% (inactive)
7,Cc1ccc(S(=O)(=O)c2cc3c(=O)n4ccccc4nc3n(C)c2=N)cc1C,-7.1% (inactive)
8,Cc1ccc(C(=O)NCc2ccc(F)cc2)cc1NC1=NC2CS(=O)(=O)CC2S1 (stereo not given),-41.2% (inactive)
9,O=C(Nc1ccc2c(c1)OCO2)Nc1ccc2c(c1)OCO2,-34.2% (inactive)
10,COc1ccc(/C=C(\C#N)C(=O)NC(C)c2ccccc2)cc1O (stereo not given),-1.1% (inactive)
11,CNC(=O)C1CCN(S(=O)(=O)c2c(C)noc2/C=C/N(C)C)CC1,-22.5% (inactive)
12,CC1CCCCC1NC(=O)CCCn1c(=S)[nH]c2ccsc2c1=O (stereo not given),-13.7% (inactive)
13,CCOC(=O)c1c(N)sc(C(=O)Nc2ccccc2)c1C,-18.7% (inactive)
14,COc1ccc(C(CCN(Cc2ccc(OC)c(OC)c2)C(C)=O)c2ccccc2)cc1 (stereo not given),14.5% (inactive)
15,Cc1cc(C)cc(NC(=S)NCc2cccnc2)c1,-23.4% (inactive)
16,COc1ccccc1NC(=O)c1ccccc1Nc1ccccc1,-5.4% (inactive)
17,FC(F)(F)c1cnc(NNC(=S)Nc2ccc(Cl)cc2)c(Cl)c1,104% (active)
18,Cc1ccc(NC(=O)Cn2c(=O)cnc3ccccc32)cc1S(=O)(=O)N(C)C,-22.2% (inactive)
19,CCCN=C(C)c1c(-c2ccccc2)[nH]n(-c2nc3ccccc3s2)c1=O,7.3% (inactive)
20,NNC(=O)c1cccc(COc2ccc3c(c2)CCC3)c1,62.3% (inactive)

row,SMILES,inhibition
1,COc1cc(NC(=O)COc2ccc(Cl)cc2)ccc1-c1cc2ccccc2oc1=O,12.1% (inactive)
2,COc1ccc(-c2nnn(CC(=O)c3c[nH]c4ccccc34)n2)cc1OC,-7.9% (inactive)
3,O=C(Nc1ccc(F)cc1)c1nc[nH]c1C(=O)Nc1ccc([N+](=O)[O-])cc1,45% (inactive)
4,COc1ccccc1N(CC(=O)Nc1ccccc1C)S(C)(=O)=O,-26.9% (inactive)
5,CCOc1ccc(NC(=O)CC(NCc2ccccn2)C(=O)O)cc1 (stereo not given),-2.9% (inactive)
6,COc1ccc(-n2c(C)c(C(C)=O)c(C(C)=O)c2C)cc1OC,-0.8% (inactive)
7,Cc1oc2ccc(O)c(CN(C)C)c2c1C(=O)c1ccccc1,-26.2% (inactive)
8,CCCC(C)NC(=O)/C=C/c1cccc([N+](=O)[O-])c1 (stereo not given),-26.2% (inactive)
9,C=CCn1c(NC(=O)c2ccccc2Cl)c(C#N)c2nc3ccccc3nc21,28.8% (inactive)
10,O=C(c1cccc(Oc2ccc([N+](=O)[O-])cc2Cl)c1)N1CCOCC1,-7.9% (inactive)
11,COc1ccc(/C(O)=C2/C(=O)C(=O)N(c3ccccn3)C2c2ccc(C(C)C)cc2)cc1 (stereo not given),-7.2% (inactive)
12,Cc1ccc(N/N=C2\CS(=O)(=O)N(C)c3ccsc32)cc1,58.9% (active)
13,COc1ccc(C(=O)NCCN2CCOCC2)c(OC)c1OC,4.8% (inactive)
14,O=c1cc(NS(=O)(=O)c2ccccc2)nc(SCc2ccccc2Cl)[nH]1,-0.5% (inactive)
15,COc1ccc(CC(=O)OCC(=O)NCCc2ccccc2)cc1OC,-25.2% (inactive)
16,Cn1c(SCC(=O)NC(=O)CN2CCCC2=O)nnc1-c1ccc(F)cc1,-11.6% (inactive)
17,c1coc(C2=NCCc3ccccc32)c1,-18% (inactive)
18,CN(C(=O)CCN1C(=O)C(C)(C)Nc2ccccc21)c1ccccc1,0.1% (inactive)
19,CC(=O)N1CCN=C1SCc1ccccc1Cl,1.2% (inactive)
20,Cc1ccc(NS(=O)(=O)c2cc3c4c(cccc4c2)C(=O)NC3=O)cc1,18.1% (inactive)

row,SMILES,inhibition
1,Cc1cc(C(=O)CSc2cccc[n+]2[O-])c(C)n1-c1ccc(OC(F)F)cc1,2.7% (inactive)
2,CC(C)Nc1ncnc2ccc(Br)cc12,87.6% (active)
3,COc1ccc(CNc2ccc(S(N)(=O)=O)cc2)cc1,2.2% (inactive)
4,O=C(c1ccc(Cl)cc1)N1CCN(CCc2ccccn2)CC1,-13% (inactive)
5,Cc1ccc(NC(=O)c2cc3ccccc3oc2=O)cc1S(=O)(=O)N(C)C,98.1% (active)
6,Cc1nc(SCn2nnc3ccccc3c2=O)nc(C)c1C,-13.8% (inactive)
7,CCN(CC)CCCNc1ncnc2ccccc12,-25.6% (inactive)
8,CCCCNC(=O)C1CCN(C(=O)C2CCN(S(=O)(=O)c3ccc(C)cc3)CC2)CC1,-21.1% (inactive)
9,N#Cc1nc(COc2ccc(Cl)cc2Cl)oc1N1CCN(c2ccccc2)CC1,21.8% (inactive)
10,CC(C)n1c(O)c(N=NC(=O)CNC(=O)c2cccnc2)c2ccccc21,-19.7% (inactive)
11,COc1ccc(C(=O)/C=C/C(=O)N(CC(=O)NC2CCCCC2)CC2CCCO2)c(O)c1 (stereo not given),68.4% (active)
12,NC(=O)/C(=C/c1cccnc1)NC(=O)c1ccccc1,4.1% (inactive)
13,Cc1cc(C)c2[nH]c(O)c(N=NC(=S)NCC3CCCO3)c2c1 (stereo not given),-5.7% (inactive)
14,Cc1ccc(-n2[nH]c(C)c(/C=N/NC(=O)c3ccc([N+](=O)[O-])cc3)c2=O)c(C)c1,-20.9% (inactive)
15,N#C/C(=C(/O)c1ccc([N+](=O)[O-])s1)c1nc2ccccc2[nH]1,71.6% (active)
16,S=C(NCc1ccccc1)Nc1cccc2cnccc12,41.4% (inactive)
17,COc1ccccc1C(=O)CSc1n[nH]c(N)n1,65.9% (active)
18,CC(=O)N1c2ccccc2C2(O)N=C(C)SC12 (stereo not given),66.4% (active)
19,CCOc1ccc(NC(=S)NC(C)c2cccs2)cc1 (stereo not given),-21.7% (inactive)
20,Fc1cccc2sc(Nc3nnc(-c4ccco4)o3)nc12,104% (active)
